A selection: hits, their analogues and other compounds. The true share with any hit is near 2.6%.
Shn3 3UTR inh: reduces Shn3 3'UTR luciferase signal in osteoblasts; Clone20 osteoblast Shn3 3'UTR firefly luciferase, 24 h; inhibition, % at 12.5 µM; 0.52% of 360,000 active; AID 588674;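 active = mean inhibition of at least 75% with every replicate also reaching 75%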
CF NFkB inh: blocks PAF-induced NF-kB reporter in cystic fibrosis cells | inhibition, % at 5 µM | 0.86% of 360,000 active | KKLEB NF-kB-GFP reporter, GFP fluorescence overnight;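 active = at least 50% inhibition at 5 µM, scaled per plate between neutral and stimulator controls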;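 note: PAF is a Pseudomonas aeruginosa culture filtrate used as stimulus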
Peg3 promoter: Peg3 promoter activity inhibition. HeLa PEG-Prom luciferase reporter, luminescence, overnight. inhibition, % at 20 µM. AID 588405. 1.7% of 360,000 active;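 active = inhibition of at least 50% at 20 µM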
HIF-2a inh: blocks HIF-2a reporter activity | 786-0 RCC cells HIF-2a reporter, luciferase luminescence, overnight | inhibition, % at 18.8 µM | 0.72% of 360,000 active | AID 624352;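 active = inhibition of the luminescence signal of 40% or more relative to plate controls, in a single-dose primary screen at 18.75 µM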
KKLEB tox: CF airway cell cytotoxicity counter-screen; KKLEB CF airway cells viability, ATPlite luminescence, overnight; hits give low values; cells stimulated with P. aeruginosa culture filtrate; 0.36% of 360,000 active; activity change (cytotoxicity), % at 5 µM; AID 602141;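 active = corrected activity change at or below -50% at 5 µM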
Numbers stand for hits.

What do the screens show for `CN(C)CCCN(C(=O)c1ccc(S(=O)(=O)N2CCc3ccccc3C2)cc1)c1nc2c(F)cc(F)cc2s1`?
Shn3 3UTR inh: inactive; CF NFkB inh: inactive; Peg3 promoter: inactive; HIF-2a inh: inactive; KKLEB tox: inactive

Results for COC(=O)C1=C(C)N(Cc2ccccc2)C(=NCc2ccccc2)N[C@H]1c1cccc(F)c1 ?
Shn3 3UTR inh: inactive; CF NFkB inh: inactive; Peg3 promoter: 101; HIF-2a inh: inactive; KKLEB tox: inactive

Results for O=P(O)(Cc1ccccc1)Cc1ccccc1 ?
Shn3 3UTR inh: inactive; CF NFkB inh: inactive; Peg3 promoter: inactive; HIF-2a inh: inactive; KKLEB tox: inactive

What do the screens show for `O=C(COC(=O)c1cccc(F)c1)NC(=O)NCc1ccccc1`?
Shn3 3UTR inh: inactive; CF NFkB inh: inactive; Peg3 promoter: inactive; HIF-2a inh: inactive; KKLEB tox: inactive

Results for Cc1cc(C)nc(Nc2nc(C(N)Cc3ccc(F)cc3)cs2)n1 (stereo not drawn) ?
Shn3 3UTR inh: inactive; CF NFkB inh: inactive; Peg3 promoter: inactive; HIF-2a inh: inactive; KKLEB tox: inactive

Results for CC1(C)COCN1C(=O)c1ccc(Cl)c(Cl)c1 ?
Shn3 3UTR inh: inactive; CF NFkB inh: inactive; Peg3 promoter: inactive; HIF-2a inh: inactive; KKLEB tox: inactive

How did Oc1ccc(NC(=S)N=Nc2c(O)[nH]c3ccc(Br)cc23)cc1 do in these assays?
Shn3 3UTR inh: inactive; CF NFkB inh: inactive; Peg3 promoter: inactive; HIF-2a inh: inactive; KKLEB tox: inactive

Results for CC(Sc1nncs1)C(=O)Nc1ccc(Cl)cn1 (stereo not drawn) ?
Shn3 3UTR inh: inactive; CF NFkB inh: inactive; Peg3 promoter: inactive; HIF-2a inh: inactive; KKLEB tox: inactive

Results for NNC(=O)c1ccncc1 ?
Shn3 3UTR inh: inactive; CF NFkB inh: inactive; Peg3 promoter: inactive; HIF-2a inh: inactive; KKLEB tox: -84.9

What do the screens show for `Cn1cc(/C=C2/SC(=O)N(CC(=O)Nc3ccc4c(c3)OCO4)C2=O)c2ccccc21`?
Shn3 3UTR inh: inactive; CF NFkB inh: 58.5; Peg3 promoter: inactive; HIF-2a inh: inactive; KKLEB tox: -65.5

Results for O=S(=O)(Nc1cccc(-n2cnnn2)c1)c1cc(Br)ccc1Br ?
Shn3 3UTR inh: inactive; CF NFkB inh: inactive; Peg3 promoter: inactive; HIF-2a inh: inactive; KKLEB tox: inactive

What do the screens show for `OC(CNCCC(c1ccccc1)c1ccccc1)COc1ccccc1` (stereo not drawn)?
Shn3 3UTR inh: inactive; CF NFkB inh: inactive; Peg3 promoter: 59.6; HIF-2a inh: inactive; KKLEB tox: inactive

Results for N#Cc1c(-c2ccc(F)cc2)cc(-c2cccnc2)nc1N ?
Shn3 3UTR inh: inactive; CF NFkB inh: inactive; Peg3 promoter: 53; HIF-2a inh: inactive; KKLEB tox: inactive

What do the screens show for `O=C(/C=C/c1ccc([N+](=O)[O-])cc1)Nc1ncc([N+](=O)[O-])s1`?
Shn3 3UTR inh: inactive; CF NFkB inh: inactive; Peg3 promoter: inactive; HIF-2a inh: inactive; KKLEB tox: -52

How did CCCCn1c(-c2nonc2NC(=O)c2ccccc2Cl)nc2ccccc21 do in these assays?
Shn3 3UTR inh: 89.3; CF NFkB inh: inactive; Peg3 promoter: inactive; HIF-2a inh: inactive; KKLEB tox: inactive

How did O=C(c1cccc(S(=O)(=O)N2CCN(c3ccc(F)cc3)CC2)c1)N1CCCC(C(F)(F)F)C1 (stereo not drawn) do in these assays?
Shn3 3UTR inh: 91.9; CF NFkB inh: inactive; Peg3 promoter: inactive; HIF-2a inh: inactive; KKLEB tox: inactive

What do the screens show for `Cc1cc(-c2ccccc2)n(-c2cc(N/N=C/c3ccccc3O)ncn2)n1`?
Shn3 3UTR inh: 89.5; CF NFkB inh: 74.5; Peg3 promoter: inactive; HIF-2a inh: 47.0; KKLEB tox: -54.4

What do the screens show for `Cc1ccc(C(=O)/C=C/c2ccc(-c3ccc(C)cc3)o2)cc1`?
Shn3 3UTR inh: 92; CF NFkB inh: inactive; Peg3 promoter: 74; HIF-2a inh: inactive; KKLEB tox: inactive

Results for O=c1ccc2ccccc2c2ccccc12 ?
Shn3 3UTR inh: inactive; CF NFkB inh: 64.6; Peg3 promoter: 103.4; HIF-2a inh: 94.6; KKLEB tox: inactive

What do the screens show for `Cc1ccc(S(=O)(=O)N2CCC[C@H]2C(=O)OCc2cc(=O)oc3cc(C)ccc23)cc1`?
Shn3 3UTR inh: inactive; CF NFkB inh: inactive; Peg3 promoter: inactive; HIF-2a inh: inactive; KKLEB tox: inactive

How did CN(CCOc1ccc(Cl)cc1)C(=O)c1cccc(S(=O)(=O)N2CCN(c3ccc(F)cc3)CC2)c1 do in these assays?
Shn3 3UTR inh: 89.0; CF NFkB inh: inactive; Peg3 promoter: inactive; HIF-2a inh: inactive; KKLEB tox: inactive

How did COc1cc(/C=C2/SC(=S)N(Cc3ccccc3)C2=O)cc(Cl)c1O do in these assays?
Shn3 3UTR inh: inactive; CF NFkB inh: inactive; Peg3 promoter: inactive; HIF-2a inh: inactive; KKLEB tox: inactive

How did Cc1ccc(NS(=O)(=O)c2cc(NC(=O)c3ccc4c(c3)NC(=O)CS4)ccc2Cl)c(C)c1 do in these assays?
Shn3 3UTR inh: inactive; CF NFkB inh: inactive; Peg3 promoter: 52; HIF-2a inh: inactive; KKLEB tox: inactive

Results for COc1cc(C(O)P(=O)(OCCC(C)C)c2ccc(N(C)C)cc2)cc(OC)c1OC (stereo not drawn) ?
Shn3 3UTR inh: inactive; CF NFkB inh: inactive; Peg3 promoter: inactive; HIF-2a inh: inactive; KKLEB tox: inactive

Results for CC(C)c1ccccc1NC(=O)Nc1nc(C(N)Cc2ccc(C(F)(F)F)cc2)cs1 (stereo not drawn) ?
Shn3 3UTR inh: 98.3; CF NFkB inh: inactive; Peg3 promoter: 108.4; HIF-2a inh: inactive; KKLEB tox: inactive

Results for Cn1cc([N+](=O)[O-])c(C(=O)Nc2ccn(Cc3c(F)c(F)cc(F)c3F)n2)n1 ?
Shn3 3UTR inh: inactive; CF NFkB inh: inactive; Peg3 promoter: 56; HIF-2a inh: inactive; KKLEB tox: inactive

Results for Cc1cc(Cl)cc2c1NC(=O)[C@]21[C@@H]2C(=O)N(Cc3ccccc3)C(=O)[C@@H]2[C@@H]2CCCN21 ?
Shn3 3UTR inh: inactive; CF NFkB inh: inactive; Peg3 promoter: inactive; HIF-2a inh: inactive; KKLEB tox: inactive

Results for CCOc1ccc2nc(NS(=O)(=O)Cc3ccccc3)sc2c1 ?
Shn3 3UTR inh: inactive; CF NFkB inh: inactive; Peg3 promoter: inactive; HIF-2a inh: inactive; KKLEB tox: inactive

How did O=[N+]([O-])c1ccc(-n2nnnc2-c2ccccc2)cc1 do in these assays?
Shn3 3UTR inh: inactive; CF NFkB inh: inactive; Peg3 promoter: inactive; HIF-2a inh: inactive; KKLEB tox: inactive

What do the screens show for `CC(C)c1cccc(-c2ccc3c(c2)S(=O)(=O)c2cccc(C(=O)NC4CCCC4)c2C3=O)c1`?
Shn3 3UTR inh: inactive; CF NFkB inh: inactive; Peg3 promoter: inactive; HIF-2a inh: inactive; KKLEB tox: inactive

How did O=C(O)c1cc2[nH]c3c(c2cc1Cl)CCCC3 do in these assays?
Shn3 3UTR inh: inactive; CF NFkB inh: inactive; Peg3 promoter: inactive; HIF-2a inh: inactive; KKLEB tox: inactive

What do the screens show for `CN(Cc1ccc(Cl)cc1Cl)C(=O)CN1C(=O)NC2(CCCC2)C1=O`?
Shn3 3UTR inh: inactive; CF NFkB inh: inactive; Peg3 promoter: inactive; HIF-2a inh: inactive; KKLEB tox: inactive
